Inconclusive results are not listed. Calls follow the shape of the dose curve; as a rule, active = well fitted curve in the direction sought with a large enough effect; inconclusive = small, poorly fitted or top-dose-only effect, or another doubt; inactive = no such curve, though single readings can be large; an effect the other way counts as inactive or inconclusive.
Legend:
[1] = molecular target: Rap guanine nucleotide exchange factor 4 (Homo sapiens) (UniProt Q8WZA2); test: Confirmatory qHTS for agonist of cAMP-regulated guanine nucleotide exchange factor 4 (EPAC2) (AID 1645884);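 also: nucleotide exchange releases bodipy-GDP from Rap1 and this lowers its fluorescence; % is scaled to controls: 0 for no effect and ±100 for the full control effect; nearly all actives have a fitted effect of over 65% in size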
[2] = molecular target: Rap guanine nucleotide exchange factor 4 (Homo sapiens) (UniProt Q8WZA2); test: Confirmatory qHTS for antagonist of cAMP-regulated guanine nucleotide exchange factor 4 (EPAC2) (AID 1645885); also: % is scaled to controls: 0 for no effect and ±100 for the full control effect; nearly all actives have a fitted effect of over 25% in size
[3] = molecular target: Rap guanine nucleotide exchange factor 3 (Homo sapiens) (UniProt O95398); test: Counterscreen qHTS for antagonist of cAMP-regulated guanine nucleotide exchange factor 3 (EPAC1) (AID 1645888);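 also: fluorescence loss as bound BODIPY-GDP is released from Rap1B; % of control where 0% means no effect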
How it was run: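 Rap1B-BODIPY-GDP 250 nM + GDP 50 uM; cpds 7-pt, final 9.74 nM–152 uM (activator mode) or from 7.32 nM upwards (inhibitor mode); RT; FI 480/540 nm at 5 and 30 min, then ± cAMP, reread.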

Sequence of Rap guanine nucleotide exchange factor 4 (Homo sapiens) (Q8WZA2 whole entry, looked up): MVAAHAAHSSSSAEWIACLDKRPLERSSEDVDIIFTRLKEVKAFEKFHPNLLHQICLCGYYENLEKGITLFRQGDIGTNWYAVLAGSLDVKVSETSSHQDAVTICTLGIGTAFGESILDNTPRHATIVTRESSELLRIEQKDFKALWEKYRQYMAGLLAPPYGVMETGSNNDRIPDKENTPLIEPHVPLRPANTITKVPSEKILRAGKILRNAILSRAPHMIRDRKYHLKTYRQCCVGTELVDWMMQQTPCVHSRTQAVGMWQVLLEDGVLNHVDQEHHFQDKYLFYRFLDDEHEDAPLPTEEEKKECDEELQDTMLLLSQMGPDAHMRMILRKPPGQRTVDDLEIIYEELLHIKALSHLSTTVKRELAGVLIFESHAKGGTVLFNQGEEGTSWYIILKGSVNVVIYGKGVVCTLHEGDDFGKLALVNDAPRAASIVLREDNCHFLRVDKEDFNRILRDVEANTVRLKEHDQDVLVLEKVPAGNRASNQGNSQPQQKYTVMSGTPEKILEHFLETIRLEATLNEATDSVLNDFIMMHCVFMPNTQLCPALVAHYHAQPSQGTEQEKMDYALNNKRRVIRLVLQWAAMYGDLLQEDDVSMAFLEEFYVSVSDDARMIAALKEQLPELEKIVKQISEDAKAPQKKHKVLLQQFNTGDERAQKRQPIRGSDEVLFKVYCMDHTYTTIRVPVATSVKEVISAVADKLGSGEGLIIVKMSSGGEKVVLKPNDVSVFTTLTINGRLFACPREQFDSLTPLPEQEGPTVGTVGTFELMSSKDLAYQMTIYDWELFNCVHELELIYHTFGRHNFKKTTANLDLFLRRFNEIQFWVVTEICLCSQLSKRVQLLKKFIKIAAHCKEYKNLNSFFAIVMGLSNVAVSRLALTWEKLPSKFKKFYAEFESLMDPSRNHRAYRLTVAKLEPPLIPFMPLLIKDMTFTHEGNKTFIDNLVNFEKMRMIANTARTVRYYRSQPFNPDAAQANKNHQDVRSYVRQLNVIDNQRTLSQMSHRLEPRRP
Sequence of Rap guanine nucleotide exchange factor 3 (Homo sapiens) (O95398 whole entry, looked up): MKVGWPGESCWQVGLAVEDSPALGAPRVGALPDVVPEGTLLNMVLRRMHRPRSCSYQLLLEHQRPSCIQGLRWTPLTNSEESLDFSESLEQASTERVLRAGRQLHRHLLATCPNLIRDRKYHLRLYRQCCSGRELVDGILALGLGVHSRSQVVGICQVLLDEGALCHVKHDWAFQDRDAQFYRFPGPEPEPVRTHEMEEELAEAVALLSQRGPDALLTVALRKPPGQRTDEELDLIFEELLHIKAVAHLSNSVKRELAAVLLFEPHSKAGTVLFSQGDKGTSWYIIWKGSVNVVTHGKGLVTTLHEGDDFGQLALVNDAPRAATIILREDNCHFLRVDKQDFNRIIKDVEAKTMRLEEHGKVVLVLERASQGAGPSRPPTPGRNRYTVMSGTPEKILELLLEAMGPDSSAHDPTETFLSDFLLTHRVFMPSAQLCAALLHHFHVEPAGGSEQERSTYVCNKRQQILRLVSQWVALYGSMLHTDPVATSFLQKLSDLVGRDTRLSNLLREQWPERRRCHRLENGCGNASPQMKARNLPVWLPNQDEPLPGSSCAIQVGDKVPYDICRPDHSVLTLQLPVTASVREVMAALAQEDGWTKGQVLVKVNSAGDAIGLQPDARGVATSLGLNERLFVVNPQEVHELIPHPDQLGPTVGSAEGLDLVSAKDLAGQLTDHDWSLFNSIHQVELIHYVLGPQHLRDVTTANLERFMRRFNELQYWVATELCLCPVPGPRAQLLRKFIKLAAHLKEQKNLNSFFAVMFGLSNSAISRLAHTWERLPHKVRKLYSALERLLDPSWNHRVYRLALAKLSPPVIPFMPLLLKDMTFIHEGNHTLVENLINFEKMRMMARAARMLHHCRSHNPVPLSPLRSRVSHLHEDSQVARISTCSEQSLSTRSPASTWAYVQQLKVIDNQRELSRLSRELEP

FC(F)(F)c1cccc(C2NCc3ccccc3-n3cccc32)c1 (stereo unspecified)
inactive: activation [1] 12.8% [at 17.1 µM, percent relative to cAMP agonist control] | activity change, negative = inhibition [2] 2.28% [at 12.7 µM] | activity change, negative = inhibition [3] -3.38% [at 30.8 µM]

Nc1ccc(Cl)cc1C(=O)c1ccccc1Cl
inactive: activation [1] 8.81% [at 17.1 µM, percent relative to cAMP agonist control] | activity change, negative = inhibition [2] -22.9% [at 12.7 µM] | activity change, negative = inhibition [3] -0.237% [at 30.8 µM]
